Test results reported in the supplement of paper PMC11732987, “Enantioselective OTUD7B fragment discovery through chemoproteomics screening and high-throughput optimisation” (Communications Chemistry, 2025).
Unmarked numbers belong to inactive results.

Key:
Experiment in all cases: log2 ratio of Biotin-Ahx-Ub-VS probe labelling (fragment/DMSO); higher = less target engagement (more negative = stronger competition), active = hit call of the paper (q ≤ 0.05, log2 ratio ≤ -1)
Details in all cases: compound concentration: 200 uM; treatment time: 3 h
USP19 = biological target: T1, USP19 (UniProt O94966)
T1 sequence (whole entry): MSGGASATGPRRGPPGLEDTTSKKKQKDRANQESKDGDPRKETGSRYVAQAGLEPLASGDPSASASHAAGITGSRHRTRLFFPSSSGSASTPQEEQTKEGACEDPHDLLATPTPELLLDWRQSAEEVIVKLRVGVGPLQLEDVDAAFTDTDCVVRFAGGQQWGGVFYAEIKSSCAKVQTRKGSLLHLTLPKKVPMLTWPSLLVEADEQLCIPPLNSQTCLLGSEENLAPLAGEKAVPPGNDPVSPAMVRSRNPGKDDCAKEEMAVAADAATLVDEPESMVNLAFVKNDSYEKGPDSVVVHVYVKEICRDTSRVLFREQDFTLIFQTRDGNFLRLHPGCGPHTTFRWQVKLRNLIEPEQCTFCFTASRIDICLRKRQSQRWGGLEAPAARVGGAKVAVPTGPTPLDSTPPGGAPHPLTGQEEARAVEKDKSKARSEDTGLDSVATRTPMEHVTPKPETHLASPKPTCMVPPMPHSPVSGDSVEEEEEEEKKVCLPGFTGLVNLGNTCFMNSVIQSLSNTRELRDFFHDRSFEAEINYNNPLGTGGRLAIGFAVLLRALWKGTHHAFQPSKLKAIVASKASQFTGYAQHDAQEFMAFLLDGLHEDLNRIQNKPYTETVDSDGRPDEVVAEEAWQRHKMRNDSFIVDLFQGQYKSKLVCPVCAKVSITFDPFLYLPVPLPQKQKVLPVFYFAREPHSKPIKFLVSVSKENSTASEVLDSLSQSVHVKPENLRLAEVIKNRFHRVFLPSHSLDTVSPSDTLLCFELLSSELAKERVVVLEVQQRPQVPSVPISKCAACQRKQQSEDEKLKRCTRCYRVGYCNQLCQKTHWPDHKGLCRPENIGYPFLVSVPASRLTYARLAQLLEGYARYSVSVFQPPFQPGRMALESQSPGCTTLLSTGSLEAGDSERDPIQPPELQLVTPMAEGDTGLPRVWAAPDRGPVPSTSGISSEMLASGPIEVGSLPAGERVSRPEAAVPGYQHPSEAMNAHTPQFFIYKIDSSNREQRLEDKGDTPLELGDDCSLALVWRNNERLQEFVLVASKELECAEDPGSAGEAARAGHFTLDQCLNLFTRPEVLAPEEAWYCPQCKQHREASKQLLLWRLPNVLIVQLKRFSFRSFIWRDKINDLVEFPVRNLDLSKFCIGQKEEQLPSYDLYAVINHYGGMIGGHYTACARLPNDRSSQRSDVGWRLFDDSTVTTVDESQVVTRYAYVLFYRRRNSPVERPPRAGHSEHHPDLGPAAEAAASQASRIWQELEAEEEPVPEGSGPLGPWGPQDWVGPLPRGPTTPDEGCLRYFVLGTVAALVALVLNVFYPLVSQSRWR
Outline: (§1)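 Triplicate samples of HEK293T lysate, 495 µg each, received fragment at 200 µM or vehicle for 3 h, followed by Biotin-Ahx-Ub-VS (0.5 µM final) for 1 h. After NeutrAvidin enrichment of labelled DUBs and LysC/trypsin digestion, peptides were run by diaPASEF LC-MS/MS. The values are average log2 fragment/vehicle ratios from global-median-normalised Spectronaut label-free quantities, tested by unpaired t-test on proteins having ≥2 unique peptides.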

USP24 = USP24 (UniProt Q9UPU5)
USP24, sequence (Q9UPU5 whole entry): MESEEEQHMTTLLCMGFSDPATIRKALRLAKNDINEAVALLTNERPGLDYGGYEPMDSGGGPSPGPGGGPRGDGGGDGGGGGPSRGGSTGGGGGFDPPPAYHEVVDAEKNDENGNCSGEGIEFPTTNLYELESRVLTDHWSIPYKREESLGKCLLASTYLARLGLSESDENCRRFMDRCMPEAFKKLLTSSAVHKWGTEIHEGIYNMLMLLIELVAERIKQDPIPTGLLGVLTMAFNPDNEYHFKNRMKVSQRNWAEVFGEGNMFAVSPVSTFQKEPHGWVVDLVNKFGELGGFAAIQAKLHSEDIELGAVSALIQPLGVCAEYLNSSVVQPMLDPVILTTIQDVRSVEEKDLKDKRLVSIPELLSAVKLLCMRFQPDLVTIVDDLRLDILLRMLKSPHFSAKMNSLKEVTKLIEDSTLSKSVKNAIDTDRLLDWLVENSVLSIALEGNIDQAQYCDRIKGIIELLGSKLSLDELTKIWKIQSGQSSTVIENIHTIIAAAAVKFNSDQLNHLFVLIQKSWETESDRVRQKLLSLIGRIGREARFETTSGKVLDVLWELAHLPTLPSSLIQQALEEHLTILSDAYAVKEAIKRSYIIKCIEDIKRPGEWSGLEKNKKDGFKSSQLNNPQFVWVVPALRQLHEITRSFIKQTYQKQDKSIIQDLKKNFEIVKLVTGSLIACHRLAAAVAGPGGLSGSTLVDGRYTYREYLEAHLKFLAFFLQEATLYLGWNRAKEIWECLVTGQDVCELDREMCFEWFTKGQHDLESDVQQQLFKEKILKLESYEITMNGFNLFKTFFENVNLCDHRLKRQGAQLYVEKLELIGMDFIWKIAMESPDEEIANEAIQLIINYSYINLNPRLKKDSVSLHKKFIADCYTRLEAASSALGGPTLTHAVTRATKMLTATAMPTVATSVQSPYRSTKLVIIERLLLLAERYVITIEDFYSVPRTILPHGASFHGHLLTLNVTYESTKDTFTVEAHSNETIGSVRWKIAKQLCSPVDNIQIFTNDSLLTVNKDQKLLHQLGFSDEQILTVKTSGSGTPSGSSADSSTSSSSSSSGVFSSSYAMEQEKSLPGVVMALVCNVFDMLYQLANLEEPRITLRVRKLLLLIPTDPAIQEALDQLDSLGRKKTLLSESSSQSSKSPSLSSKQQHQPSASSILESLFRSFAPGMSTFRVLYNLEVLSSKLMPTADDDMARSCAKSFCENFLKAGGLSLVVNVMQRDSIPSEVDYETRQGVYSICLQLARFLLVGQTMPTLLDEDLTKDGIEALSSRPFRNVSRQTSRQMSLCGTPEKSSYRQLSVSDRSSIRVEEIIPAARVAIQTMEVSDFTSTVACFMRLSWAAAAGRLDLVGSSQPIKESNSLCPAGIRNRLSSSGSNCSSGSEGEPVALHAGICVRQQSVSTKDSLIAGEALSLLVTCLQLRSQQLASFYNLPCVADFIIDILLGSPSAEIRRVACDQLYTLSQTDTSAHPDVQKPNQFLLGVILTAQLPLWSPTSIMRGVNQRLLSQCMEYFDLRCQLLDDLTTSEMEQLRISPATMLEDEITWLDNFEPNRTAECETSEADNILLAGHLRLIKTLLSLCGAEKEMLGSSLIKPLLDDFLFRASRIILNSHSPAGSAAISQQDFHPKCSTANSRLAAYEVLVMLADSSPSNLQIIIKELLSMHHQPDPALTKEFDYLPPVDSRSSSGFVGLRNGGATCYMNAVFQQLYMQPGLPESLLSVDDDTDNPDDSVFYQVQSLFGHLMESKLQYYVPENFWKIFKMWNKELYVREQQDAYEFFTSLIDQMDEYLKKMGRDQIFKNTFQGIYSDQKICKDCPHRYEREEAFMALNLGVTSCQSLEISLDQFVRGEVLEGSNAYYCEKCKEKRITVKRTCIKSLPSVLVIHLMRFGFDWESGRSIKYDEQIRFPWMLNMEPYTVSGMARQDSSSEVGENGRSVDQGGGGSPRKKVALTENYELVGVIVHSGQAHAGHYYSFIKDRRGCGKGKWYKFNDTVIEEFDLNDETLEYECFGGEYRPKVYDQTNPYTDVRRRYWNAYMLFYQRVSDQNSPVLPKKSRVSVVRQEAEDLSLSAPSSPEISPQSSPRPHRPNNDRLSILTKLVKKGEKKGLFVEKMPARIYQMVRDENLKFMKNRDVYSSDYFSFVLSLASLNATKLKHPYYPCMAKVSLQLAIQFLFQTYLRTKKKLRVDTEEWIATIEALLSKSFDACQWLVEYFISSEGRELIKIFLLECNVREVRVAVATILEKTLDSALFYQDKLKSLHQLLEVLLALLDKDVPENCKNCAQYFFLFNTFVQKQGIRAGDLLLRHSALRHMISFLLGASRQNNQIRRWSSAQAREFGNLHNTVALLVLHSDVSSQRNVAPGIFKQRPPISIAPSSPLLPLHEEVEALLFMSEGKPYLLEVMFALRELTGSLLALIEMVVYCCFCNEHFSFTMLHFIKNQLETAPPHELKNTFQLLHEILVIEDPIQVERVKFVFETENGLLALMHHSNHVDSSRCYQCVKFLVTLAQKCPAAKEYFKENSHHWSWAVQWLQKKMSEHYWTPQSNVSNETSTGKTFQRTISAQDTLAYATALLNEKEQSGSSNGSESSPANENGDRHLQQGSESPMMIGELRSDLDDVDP
Outline: as §1

USP25 = biological target: T2, USP25 (UniProt Q9UHP3)
T2 sequence (whole entry): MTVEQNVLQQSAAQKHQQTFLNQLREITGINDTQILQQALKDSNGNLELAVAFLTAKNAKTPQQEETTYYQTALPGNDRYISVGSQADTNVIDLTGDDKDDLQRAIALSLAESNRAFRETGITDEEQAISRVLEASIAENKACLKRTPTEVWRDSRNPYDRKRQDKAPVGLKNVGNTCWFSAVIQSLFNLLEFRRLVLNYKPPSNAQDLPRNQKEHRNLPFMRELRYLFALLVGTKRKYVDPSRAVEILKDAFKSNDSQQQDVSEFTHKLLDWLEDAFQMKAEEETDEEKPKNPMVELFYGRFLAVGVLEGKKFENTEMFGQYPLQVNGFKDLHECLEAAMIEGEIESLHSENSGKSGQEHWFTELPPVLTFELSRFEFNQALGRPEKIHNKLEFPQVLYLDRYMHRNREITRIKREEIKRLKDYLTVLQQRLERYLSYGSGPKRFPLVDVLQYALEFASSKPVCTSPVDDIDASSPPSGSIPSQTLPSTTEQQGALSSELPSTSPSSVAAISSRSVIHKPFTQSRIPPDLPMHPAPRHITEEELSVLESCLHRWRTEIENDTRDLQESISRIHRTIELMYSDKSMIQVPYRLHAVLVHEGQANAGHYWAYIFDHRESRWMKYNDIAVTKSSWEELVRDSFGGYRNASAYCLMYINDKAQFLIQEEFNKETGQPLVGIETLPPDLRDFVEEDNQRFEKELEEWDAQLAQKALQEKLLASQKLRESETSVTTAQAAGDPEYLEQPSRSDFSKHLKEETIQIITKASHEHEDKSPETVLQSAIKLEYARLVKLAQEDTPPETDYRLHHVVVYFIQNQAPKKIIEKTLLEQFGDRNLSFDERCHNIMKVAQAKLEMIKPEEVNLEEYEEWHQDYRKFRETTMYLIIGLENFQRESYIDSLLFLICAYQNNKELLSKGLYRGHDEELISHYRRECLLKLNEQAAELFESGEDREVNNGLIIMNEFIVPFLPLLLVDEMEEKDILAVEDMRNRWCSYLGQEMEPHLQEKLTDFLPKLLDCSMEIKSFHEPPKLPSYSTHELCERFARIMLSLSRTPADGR
Outline: as §1

USP28 = biological target: T3, USP28 (UniProt Q96RU2)
T3 sequence (whole entry): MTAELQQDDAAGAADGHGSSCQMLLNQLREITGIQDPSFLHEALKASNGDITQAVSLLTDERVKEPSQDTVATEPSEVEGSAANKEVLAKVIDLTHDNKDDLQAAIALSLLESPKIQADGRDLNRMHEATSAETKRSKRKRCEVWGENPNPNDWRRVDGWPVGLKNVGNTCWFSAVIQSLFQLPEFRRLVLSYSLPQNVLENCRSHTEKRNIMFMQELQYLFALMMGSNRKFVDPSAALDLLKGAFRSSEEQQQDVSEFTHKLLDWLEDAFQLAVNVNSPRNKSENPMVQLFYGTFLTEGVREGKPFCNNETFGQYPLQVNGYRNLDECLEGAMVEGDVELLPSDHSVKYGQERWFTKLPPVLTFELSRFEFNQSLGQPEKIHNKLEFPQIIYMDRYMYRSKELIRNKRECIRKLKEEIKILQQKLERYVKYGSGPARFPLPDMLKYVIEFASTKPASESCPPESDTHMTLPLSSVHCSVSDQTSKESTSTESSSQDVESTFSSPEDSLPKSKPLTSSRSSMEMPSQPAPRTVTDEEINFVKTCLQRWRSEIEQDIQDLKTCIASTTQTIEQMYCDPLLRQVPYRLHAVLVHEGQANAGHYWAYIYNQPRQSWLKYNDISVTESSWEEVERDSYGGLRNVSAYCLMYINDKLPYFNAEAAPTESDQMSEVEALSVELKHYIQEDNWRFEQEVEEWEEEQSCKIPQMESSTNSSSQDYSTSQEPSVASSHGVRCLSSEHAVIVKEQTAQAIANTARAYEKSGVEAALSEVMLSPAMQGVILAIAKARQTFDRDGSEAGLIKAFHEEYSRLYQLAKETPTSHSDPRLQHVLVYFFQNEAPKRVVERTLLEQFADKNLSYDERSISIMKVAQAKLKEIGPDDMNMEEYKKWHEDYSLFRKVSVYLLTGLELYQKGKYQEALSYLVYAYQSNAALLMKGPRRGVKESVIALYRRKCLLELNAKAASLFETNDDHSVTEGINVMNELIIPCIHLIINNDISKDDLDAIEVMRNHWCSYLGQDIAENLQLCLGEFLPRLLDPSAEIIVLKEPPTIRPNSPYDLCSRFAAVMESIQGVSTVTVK
Outline: as §1

## Cl.O=C(CCl)N1CCC(n2nc3ccccc3n2)CC1
USP19
  log2 ratio of Biotin-Ahx-Ub-VS probe labelling: -0.666
USP24
  log2 ratio of Biotin-Ahx-Ub-VS probe labelling: -1.08 (active)
USP25
  log2 ratio of Biotin-Ahx-Ub-VS probe labelling: -0.61
USP28
  log2 ratio of Biotin-Ahx-Ub-VS probe labelling: -0.611
